SMILES strings stand for the structures. For part of these data: Potency and affinity values are given separately. The source made the active and inactive calls.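 How the source made its calls, unless noted: active means compound raising the membrane signal above positive-control mean plus 3 SD in both repeats, and a primary screen hit; inactive means the rest.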

In test [1] the test system is TRPC4 beta (transient receptor potential cation channel C4), mouse. Description: activators of mouse TRPC4 channel, confirmation, cell-based, Fluo4 calcium, HEK293 TRPC4beta/mu-opioid, duplicates, 10 µM (AID 2426;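 active means fluorescence ratio normalized to control raised more than 50% in primary screen plus both repeat runs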). The conditions noted are these: Fluo4 calcium fluorescence, at 10 µM; hits give high values.
Test [2] deals with transient receptor potential cation channel C4 beta (TRPC4), mouse. Description: activators of mouse TRPC4 channel, confirmation, cell-based, second round, Fluo4, HEK293 TRPC4beta/mu-opioid, 1 µM (AID 2461;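 active means primary screen active and over 50% activation in each of two duplicate runs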). Conditions: Fluo4 calcium fluorescence, at 1 µM; hits give high values.
Test [3] deals with TRPC4 (transient receptor potential cation channel C4 beta), mouse. Description: positive allosteric modulators of mouse TRPC4, confirmation, cell-based, second round, Fluo-4, HEK293 TRPC4beta/mu-opioid, 1 µM (AID 2554;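 active means primary screen hit whose fluorescence ratio, in both repeats, exceeds the weak agonist control mean by 3 SD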). The conditions noted are these: DAMGO EC20, Fluo-4 calcium flux, at 1 µM; hits give high values.
Test [4] concerns TRPC4 beta (transient receptor potential cation channel C4), mouse. Description: positive allosteric modulators of mouse TRPC4, confirmation, cell-based, Fluo-4, HEK293 TRPC4beta/mu-opioid (AID 2555;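 active means primary screen hit whose calcium fluorescence ratio, in both repeats, exceeds the weak agonist control mean by 3 SD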). Conditions: DAMGO EC20, Fluo-4 calcium flux, at 10 µM; hits give high values. A general note: Calcium flux is commonly read through the fluorescence of an indicator in the cells.
The target of test [5] is Short transient receptor potential channel 4 (Mus musculus) (UniProt Q9QUQ5). In words: inhibitors of mouse TRPC4 channel, confirmation, cell-based, Fluo4, HEK293 TRPC4beta/mu-opioid (AID 2636;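 active means calcium signal cut by more than 3 SD below the full-agonist control yet still positive, in both repeats and the earlier primary screen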). The conditions noted are these: DAMGO, Fluo4 calcium flux, at 10 µM; hits give high values.
Short transient receptor potential channel 4 (Mus musculus), sequence (Q9QUQ5 whole entry, looked up): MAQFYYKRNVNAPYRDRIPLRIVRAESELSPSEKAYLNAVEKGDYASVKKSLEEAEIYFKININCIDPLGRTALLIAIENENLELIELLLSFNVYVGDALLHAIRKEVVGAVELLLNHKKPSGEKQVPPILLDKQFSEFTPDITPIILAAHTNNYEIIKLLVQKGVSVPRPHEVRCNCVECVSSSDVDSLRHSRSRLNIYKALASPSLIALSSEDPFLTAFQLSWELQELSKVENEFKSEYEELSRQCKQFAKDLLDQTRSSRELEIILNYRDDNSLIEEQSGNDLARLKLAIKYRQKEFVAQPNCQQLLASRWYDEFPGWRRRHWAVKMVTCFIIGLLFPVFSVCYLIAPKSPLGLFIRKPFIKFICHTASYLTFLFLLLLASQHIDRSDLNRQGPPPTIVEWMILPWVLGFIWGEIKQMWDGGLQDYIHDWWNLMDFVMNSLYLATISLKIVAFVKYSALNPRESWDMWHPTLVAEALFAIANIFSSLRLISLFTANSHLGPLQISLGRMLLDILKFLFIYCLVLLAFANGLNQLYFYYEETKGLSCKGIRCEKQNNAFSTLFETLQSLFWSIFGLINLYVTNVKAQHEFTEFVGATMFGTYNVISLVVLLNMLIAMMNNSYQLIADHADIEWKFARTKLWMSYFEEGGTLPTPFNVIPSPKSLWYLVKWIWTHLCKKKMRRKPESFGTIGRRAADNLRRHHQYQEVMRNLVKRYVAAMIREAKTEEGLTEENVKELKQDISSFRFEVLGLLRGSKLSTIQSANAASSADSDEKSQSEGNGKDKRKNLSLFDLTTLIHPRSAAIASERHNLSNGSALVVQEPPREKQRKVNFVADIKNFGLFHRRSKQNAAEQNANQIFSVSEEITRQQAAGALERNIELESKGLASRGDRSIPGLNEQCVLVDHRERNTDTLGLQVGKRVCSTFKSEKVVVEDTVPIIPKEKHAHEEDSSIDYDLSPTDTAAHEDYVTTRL
For test [6] the target is unchanged. Description: inhibitors of mouse TRPC4 channel, confirmation, cell-based, second round, Fluo4, HEK293 TRPC4beta/mu-opioid, 1 µM (AID 2637;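 active means calcium signal ratio cut to more than 3 SD under the fully stimulated control mean yet still positive, in both repeats and the primary screen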). Conditions: Fluo4 calcium flux, DAMGO, at 1 µM; hits give high values.
For test [7] the target is unchanged. Description: mouse TRPC4 channel activators, dose response, cell-based, HEK293 TRPC4/mu-opioid, Fluo-4 calcium (AID 434937;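 active means primary screen activator hit with a dose response curve and TRPC4 channel activation at any tested dose; inactive means no activation, no dose response, or not a primary hit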).
The target is the same in test [8]. Description: TRPC4 positive allosteric modulators, dose response, cell-based, HEK293 TRPC4/mu-opioid, Fluo-4 calcium, EC20 DAMGO (AID 434941;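 active means earlier screen potentiator hit that boosts the TRPC4 ion channel at some dose, with a dose response; inactive means no potentiation, no dose response, or not a prior hit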;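 further: calcium entry triggered by an EC20 dose of DAMGO at the co-expressed mu-opioid receptor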).
Test [9] shares this target. Description: mouse TRPC4 channel inhibitors, dose response, cell-based, HEK293 TRPC4/mu-opioid, Fluo-4 calcium (AID 434942;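 active means primary screen inhibitor hit that blocks the TRPC4 channel at some tested dose, yielding a dose curve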).
The target of test [10] is Short transient receptor potential channel 6 (Mus musculus) (UniProt Q61143). In words: inhibition of mouse TRPC6 channel, confirmation, selectivity assay for TRPC4 inhibitor project, cell-based, HEK293, membrane potential dye, duplicate (AID 434948;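 active means active in primary screen and both duplicates, each dropping signal beyond three positive-control SD with fluorescence still positive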). Conditions: HEK293 TRPC6, membrane potential dye fluorescence, at 10 µM, stimulated with maximal-effect acetylcholine; hits give high values.
Short transient receptor potential channel 6 (Mus musculus), sequence (Q61143 whole entry, looked up): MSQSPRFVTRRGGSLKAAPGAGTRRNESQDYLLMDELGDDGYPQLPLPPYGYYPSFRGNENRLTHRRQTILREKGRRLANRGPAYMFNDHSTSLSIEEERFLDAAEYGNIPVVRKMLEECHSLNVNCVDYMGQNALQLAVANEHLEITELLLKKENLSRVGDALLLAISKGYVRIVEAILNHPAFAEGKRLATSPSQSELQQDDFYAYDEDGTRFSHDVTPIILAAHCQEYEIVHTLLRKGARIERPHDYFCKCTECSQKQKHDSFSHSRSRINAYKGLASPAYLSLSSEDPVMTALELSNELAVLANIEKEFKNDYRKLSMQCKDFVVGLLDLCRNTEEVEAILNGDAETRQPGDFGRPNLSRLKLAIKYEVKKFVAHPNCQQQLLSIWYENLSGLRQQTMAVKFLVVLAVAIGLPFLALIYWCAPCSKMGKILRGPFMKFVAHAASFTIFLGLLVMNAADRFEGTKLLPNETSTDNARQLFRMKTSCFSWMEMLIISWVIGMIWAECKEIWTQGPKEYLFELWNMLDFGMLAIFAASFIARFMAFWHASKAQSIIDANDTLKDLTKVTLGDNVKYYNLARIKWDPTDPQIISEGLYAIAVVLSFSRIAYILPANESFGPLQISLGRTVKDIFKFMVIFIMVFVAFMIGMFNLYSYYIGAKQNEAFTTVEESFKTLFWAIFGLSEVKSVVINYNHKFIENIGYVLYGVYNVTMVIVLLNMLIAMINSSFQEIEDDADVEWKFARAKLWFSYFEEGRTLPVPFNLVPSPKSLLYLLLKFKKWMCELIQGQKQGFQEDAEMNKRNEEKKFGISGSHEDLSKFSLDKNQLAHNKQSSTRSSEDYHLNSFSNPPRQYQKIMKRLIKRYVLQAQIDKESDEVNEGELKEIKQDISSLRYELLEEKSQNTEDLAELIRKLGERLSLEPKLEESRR

For test [11] the target is unchanged. Description: activation of mouse TRPC6 channel, confirmation, selectivity assay for TRPC4 activator project, cell-based, HEK293, membrane potential dye, duplicate (AID 434950;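 active means membrane potential signal rise above negative control mean plus 3 SD in both duplicates, also active in the earlier TRPC4 screen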). Conditions: HEK293 TRPC6, membrane potential fluorescence, at 10 µM; hits give high values.
Test [12] shares this target. In words: TRPC6 potentiation by TRPC4 potentiator hits, confirmation, selectivity assay for TRPC4 potentiator project, HEK293 cells, membrane potential dye, duplicate (AID 434952). Conditions: HEK293 TRPC6, membrane potential dye fluorescence, at 10 µM, maximal acetylcholine added after compound; hits give high values.
Test [13] deals with Short transient receptor potential channel 4 (Mus musculus) (UniProt Q9QUQ5). Description: calcium flux activators in TRPC4/5HT1a cells, counter-screen for TRPC4 activator project, cell-based, second counter screen, HEK293 TRPC4/5HT1a, Fluo-4 (AID 434977;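 active means calcium signal rise above buffer-control mean plus 5 SD in both duplicates, and also a hit in the primary screen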). Conditions: Fluo-4 calcium flux, at 10 µM; hits give high values.
Test [14] can be described thus: calcium flux inhibitors in TRPC4/5HT1a cells, confirmation, counter-screen for TRPC4 inhibitor project, cell-based, second counter screen, HEK293 TRPC4/5HT1a, Fluo-4 (AID 434978;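 active means primary screen active whose calcium signal fell more than 3 SD beyond the full-serotonin control mean in both duplicate plates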;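 further: serotonin given first at submaximal then at maximal dose after compound preincubation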). The conditions noted are these: Fluo-4 calcium flux, at 10 µM, serotonin added to trigger calcium flux; hits give high values.
Test [15] relates to TRPC4 (mouse), co-expressed with 5HT1a in HEK293. Description: calcium flux potentiators in TRPC4/5HT1a cells, confirmation, counter-screen for TRPC4 potentiator project, cell-based, second counter screen, HEK293 TRPC4/5HT1a, Fluo-4 (AID 434979;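 active means signal rise over 3 SD above mean of control wells given weak agonist, in both repeats and first screen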). Conditions: Fluo-4 calcium flux, at 10 µM, serotonin added at its EC20 dose; hits give high values.
Test [16] in a line: calcium flux activation in mu-opioid HEK293 cells, confirmation, counter-screen for TRPC4 activator project, cell-based, HEK293 mu-opioid receptor line (AID 449723;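 active means hit in primary screen, with calcium signal over 5 SD above buffer well mean in both duplicates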;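 further: counter screen cells carry the mu-opioid receptor alone and lack TRPC4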). The conditions noted are these: Fluo-4 calcium fluorescence, at 10 µM; hits give high values.
Test [17] can be described thus: calcium flux enhancement in mu-opioid HEK293 cells, confirmation, counter-screen for TRPC4 allosteric potentiator project, cell-based, HEK293 mu-opioid receptor line (AID 449724;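 active means calcium signal rise more than 3 SD above the low-dose agonist control mean, in both duplicate plates and the primary screen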;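 further: HEK293 cells carrying mu-opioid receptor only with no TRPC4 channel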). Conditions: Fluo-4 calcium flux, at 10 µM, compound added before EC20 DAMGO stimulus; hits give high values.

Regarding `Cc1cc(Nc2ccc3c(c2)OCCO3)c2cc(Cl)ccc2n1`, the outcome in test [1], in test [2], in test [3], in test [4], in [5] and in test [6] was inactive. For the same compound, the result in test [7], in test [8], in test [9], in test [10], in test [11] and in test [12] was inactive. Also, the result in test [13], in test [14], in test [15], in [16] and in [17] was inactive.

Turning to `Cc1ccc(Cl)cc1N1CCN(Cc2nc3ccsc3c(=O)[nH]2)CC1`, the outcome in test [1], in [2], in [3], in test [5], in test [6] and in [7] was inactive. Also, the outcome in test [8], in test [9], in test [10], in [11], in [12] and in [13] was inactive. Also, the result in [14], in test [15], in test [16] and in test [17] was inactive. Also, in test [4], the potentiation is 25% (active).

As for `CSc1ccc(CN(C)C(C)C(=O)NCc2ccccc2)cc1` (stereo not given), the result in [1], in [2], in [3], in test [4], in [5] and in test [6] was inactive. The result in [7], in test [8], in test [9], in test [10], in test [11] and in test [12] was inactive. Further, the outcome in test [13], in test [14], in test [15], in test [16] and in test [17] was inactive.

For `CCN1CCN(c2ccc(S(=O)(=O)N3CCCCC3)cc2NC(=O)c2cccc(OC(F)F)c2)CC1`, the result in [1], in [2], in test [5], in test [6], in [7] and in test [8] was inactive. The outcome in test [9], in test [10], in test [11], in [12], in test [13] and in [14] was inactive. In addition, the outcome in test [16] and in [17] was inactive. Moreover, the figures for the potentiation in test [3], in [4] and in [15] were 7% (active), 18% (active) and 15.6% (active), respectively.

Regarding `O=C(c1ccc([N+](=O)[O-])s1)N1CCCc2ccccc21`, the outcome in test [1], in test [2], in test [3], in [4], in test [5] and in test [6] was inactive. The result in [7], in test [8], in test [9], in [10], in test [11] and in test [12] was inactive. The outcome in [13], in test [14], in test [15], in [16] and in test [17] was inactive.

Regarding `Cc1cc(C(=O)CN2C(=O)C(=O)N(CC(C)C)C2=O)c(C)n1-c1ccccc1F`, the outcome in test [1], in test [2], in [3], in [4], in [5] and in [6] was inactive. In addition, the outcome in [7], in test [8], in [9], in [10], in [11] and in test [12] was inactive. Also, the result in [13], in [14], in [16] and in test [17] was inactive. Moreover, the potentiation in test [15] is 35.1% (active).

As for `CCOC(=O)c1c(NC(=O)C2CCCO2)sc2c1CCC2` (stereo not given), the result in test [1], in test [2], in test [3], in test [5], in [6] and in test [7] was inactive. The result in [8], in [9], in test [10], in [11], in test [12] and in test [13] was inactive. Moreover, the outcome in [14], in [16] and in [17] was inactive. Besides, the values for the potentiation in test [4] and in [15] were 40% (active) and 47.8% (active), respectively.

As for `COc1ccc(Cl)c2sc(N(CCN(C)C)C(=O)CCS(=O)(=O)c3ccc(C)cc3)nc12`, the result in test [1], in test [2], in [4], in [5], in test [6] and in [7] was inactive. Also, the outcome in test [8], in test [9], in test [10], in [11], in [12] and in test [13] was inactive. Moreover, the outcome in test [14], in [15], in test [16] and in test [17] was inactive. For the same compound, the potentiation in [3] is 12% (active).

In the case of `O=S(=O)(c1ccccc1Cl)N1CCC(Cc2ccccc2)CC1`, the result in [1], in test [2], in test [3], in test [5], in [6] and in test [7] was inactive. The result in test [8], in test [9], in [10], in test [11], in [12] and in [13] was inactive. Further, the outcome in test [14], in [16] and in test [17] was inactive. In addition, the potentiation was 16% (active) in test [4] and 6.72% (active) in test [15].

Turning to `CC(=O)c1ccc(N2CCN(c3ccc(S(=O)(=O)NCCCN(C)C)cc3[N+](=O)[O-])CC2)cc1`, the outcome in test [1], in test [2], in test [5], in [6], in [7] and in test [8] was inactive. In addition, the result in test [9], in [10], in [11], in test [12], in [13] and in test [14] was inactive. The outcome in [16] and in test [17] was inactive. For the same compound, the potentiation was 12% (active) in test [3], 19% (active) in test [4] and 14.6% (active) in test [15].

With `CCOCCCNCc1ccc(OCc2ccccc2Cl)cc1`, the outcome in [1], in test [2], in test [3], in [4], in [5] and in test [6] was inactive. The result in test [7], in [8], in [9], in test [10], in [11] and in [12] was inactive. Moreover, the outcome in test [13], in [14], in test [15], in test [16] and in test [17] was inactive.

In the case of `N=c1c(C(=O)NCc2ccc(F)cc2)cc2c(=O)n3ccccc3nc2n1Cc1ccco1`, the result in test [1], in test [2], in [3], in [5], in [6] and in test [7] was inactive. Moreover, the result in test [8], in test [9], in test [10], in [11], in test [12] and in [13] was inactive. Also, the result in test [14], in [15], in test [16] and in test [17] was inactive. Further, in test [4], the potentiation is 17% (active).

As to `C/C(N)=C(/C#N)C(=O)COC(=O)C1CCC(C(C)(C)C)CC1` (stereo not given), the result in test [1], in test [2], in test [3], in [4], in [5] and in test [6] was inactive. For the same compound, the result in [7], in test [8], in [9], in test [10], in [11] and in test [12] was inactive. The result in test [13], in [14], in test [15], in [16] and in [17] was inactive.

For `Cc1ccc(S(=O)(=O)c2c(C(=O)c3ccccc3)cnc3cc4c(cc23)OCCO4)cc1`, the result in test [1], in [2], in test [3], in test [4], in test [5] and in [6] was inactive. Further, the result in test [7], in [8], in test [9], in test [10], in test [11] and in test [12] was inactive. In addition, the result in [13], in test [14], in test [16] and in [17] was inactive. For the same compound, the potentiation in test [15] was 14.5% (active).

As for `CC(=O)Nc1ccc(CN2CCCC(CO)(Cc3ccccc3C)C2)cc1` (stereo not given), the outcome in test [1], in test [2], in test [3], in test [4], in [5] and in [6] was inactive. Further, the outcome in [7], in test [8], in [9], in [10], in test [11] and in test [12] was inactive. The outcome in [13], in [14], in test [15], in test [16] and in test [17] was inactive.

For the origin of these results see PubChem BioAssay.
